Compound activity as filed in PubChem.
This is a sample that favours compounds with a hit; in the whole collection about 31% have one here.
CYP2C9 act: increases human cytochrome P450 2C9 activity; P11712; recombinant CYP2C9, luciferin-H conversion, luminescence; stronger effect = higher value; factor 1 = untreated enzyme, 0 = blocked; activation factor at 5 µM; 96,000 tested, 1.4% active;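 active = activation factor of 2 or more for CYP2C9 at a 5 µM dose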;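 also: 0 = sulfaphenazole-blocked wells and 1 = vehicle-only wells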
CYP2C19 inh: human CYP2C19 inhibition; CYP2C19 Supersomes, luciferin-H EGE luminescence, 30 min; inhibition, % at 5 µM; 96,000 tested, 21% active;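 active = CYP2C19 inhibition above a set limit at 5 µM in the primary screen, cut at about 50% in these data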;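 also: plate controls were negative control wells for no effect and 2.5 mM tranylcypromine positive control for full effect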
Target sequence (P33261 whole entry, looked up): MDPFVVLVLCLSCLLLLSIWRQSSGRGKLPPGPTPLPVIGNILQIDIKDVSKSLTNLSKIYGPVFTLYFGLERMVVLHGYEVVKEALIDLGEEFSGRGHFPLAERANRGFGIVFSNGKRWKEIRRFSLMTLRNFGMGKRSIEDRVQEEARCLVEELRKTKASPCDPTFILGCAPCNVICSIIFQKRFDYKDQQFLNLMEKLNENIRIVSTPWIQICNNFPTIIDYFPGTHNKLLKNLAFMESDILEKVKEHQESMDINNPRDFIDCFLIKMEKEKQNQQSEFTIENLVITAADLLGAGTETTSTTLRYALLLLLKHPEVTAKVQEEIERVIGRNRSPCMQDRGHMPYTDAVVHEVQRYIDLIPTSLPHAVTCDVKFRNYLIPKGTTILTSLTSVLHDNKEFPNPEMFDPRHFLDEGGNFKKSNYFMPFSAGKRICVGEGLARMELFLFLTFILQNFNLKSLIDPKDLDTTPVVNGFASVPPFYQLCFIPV
CYP2C9 inhib: blocks human cytochrome P450 2C9. P11712. CYP2C9 Supersomes, luciferin-H conversion, luminescence. inhibition, % at 5 µM. 96,000 tested, 20% active. AID 777;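 active = blocking of liver enzyme CYP2C9 beyond about 50% at 5 µM, limit read from the data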
PLAP activator: human PLAP activation. purified PLAP enzyme, luminescent substrate read-out; stronger effect = higher value. activation fold at 20 µM. 96,000 tested, 1.2% active; in the data active = activation fold above about 2
CYP2C19 act: activators of human cytochrome P450 2C19; P33261; recombinant CYP2C19, luciferin-H EGE luminescence; stronger effect = higher value; 0 = fully inhibited enzyme, 1 = untreated enzyme; activation factor at 5 µM; 96,000 tested, under 10 active;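 active = activation factor of at least 2 at 5 µM in the primary screen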;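 also: 0 = wells with 2.5 mM tranylcypromine and 1 = vehicle-only wells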
* = called active by the depositor.

SMILES	CYP2C9 act	CYP2C19 inh	CYP2C9 inhib	PLAP activator	CYP2C19 act
COc1ccc(-c2nnc(SC(C)C(=O)Nc3nccs3)n2Cc2ccccc2)cc1OC (stereo not drawn)	0.4	44	56*	1.9	0.6
C/C(=N\NC(=O)c1c[nH]c2ccccc12)c1ccc(C)o1	0.6	42	37	2.6*	0.6
COc1ccc(C(O)c2nccn2Cc2ccccc2)cc1 (stereo not drawn)	0.9	56*	7	1	0.4
CCN1CCN(S(=O)(=O)c2cccs2)CC1	1.1	-8	-13	1	1.1
Cc1ccc(S(=O)(=O)N2CCN(C(=O)CSc3nnc(-c4ccco4)o3)CC2)cc1	0.3	76*	73*	1.6	0.2
CCOc1ccc(NC(=O)Cn2nnc(-c3ccccc3F)n2)cc1	1	-4	3	0.7	1
CCOC(=O)C(C(C)=O)c1c(Br)c(O)c(O)c2c(C(=O)c3ccc(C)cc3)coc12 (stereo not drawn)	0	32	98*	1.4	0.7
COc1ccc(CCNC(=O)Cn2c(=O)cnc3ccccc32)cc1	0.9	39	7	0.9	0.6
CCC(C)(C)NC(=O)CN(C(=O)c1snc(C(N)=O)c1N)c1ccc(OC)c(OC)c1	0.8	-14	18	1.1	1.1
CCn1c(SCC(=O)N2CCCCC2)nc2c(c1=O)SC(C)C2 (stereo not drawn)	0.3	25	69*	1.1	0.7
COc1ccc(N(CC(=O)Nc2ccccc2SC)S(C)(=O)=O)cc1OC	0.8	14	25	1.3	0.9
Cc1nc2ncnn2c(C)c1Cc1ccccc1Cl	1	87*	4	0.9	0.1
C(=N\N1CCN(Cc2cccc3ccccc23)CC1)/c1cccnc1	1	31	-2	1.1	0.7
CN1C(=O)S/C(=C/c2cccnc2)C1=O	1	-9	-1	1.4	1.1
O=C(CCC1N=C2c3ccccc3N=C(SCc3cccc(Cl)c3)N2C1=O)NCc1ccco1 (stereo not drawn)	0.3	20	67*	1.2	0.8
Cc1[nH]nc2c1C1(CCN(C(=O)OCc3ccccc3)CC1)C(C#N)=C(N)O2	0.5	68*	48	1.5	0.3
CC(=O)Nc1ccc(C(=O)n2nc(C)cc2C)cc1	1.1	4	-8	1	1
CCOc1ccc(C(=O)NCCC(=O)NCCCC(=O)O)cc1	0.5	20	45	0.9	0.8
CN(C)S(=O)(=O)c1ccc(C(=O)Oc2ccccc2)cc1	1	22	-4	0.8	0.8
O=C(NCc1ccco1)c1ccccc1Br	1	2	-2	0.9	1
CCc1ccc(-c2nn(-c3ccccc3)cc2C2SCC(=O)N2Cc2ccco2)cc1 (stereo not drawn)	0.3	44	67*	1.6	0.6
CCCSc1nnc(NC(=O)c2nc(SC)ncc2Cl)s1	0.8	-17	20	1	1.2
COc1ccc(-c2nnc(SC(C)C(=O)Nc3c(C)n(C)n(-c4ccccc4)c3=O)o2)cc1 (stereo not drawn)	0.9	3	7	1.1	1
Cc1nn(Cc2ccccc2Cl)c2sc(C(=O)OC3CCCC3=O)cc12 (stereo not drawn)	0.2	98*	84*	1.3	0
Cc1ccc(CSc2nc3c(c(SCC(=O)O)n2)CCCC3)cc1	0.7	-3	32	1.3	1
SMILES	CYP2C9 act	CYP2C19 inh	CYP2C9 inhib	PLAP activator	CYP2C19 act
O=S(=O)(NC1=NCCCCCC1)c1cccs1	1.2	15	-22	0.8	0.8
O=C(NCc1ccco1)C(c1ccccc1)N(Cc1cccnc1)C(=O)Cn1nnc2ccccc21 (stereo not drawn)	1	10	3	1.1	0.9
COCCNCCCCOc1c(Cl)cc(C)cc1Br	1.1	17	-8	1.3	0.8
COc1ccc(NC(=O)CSc2ncnc3c2cnn3Cc2ccccc2)cc1OC	0.7	18	34	0.8	0.8
Clc1ccc2c(c1)C(c1cccs1)=NNC(c1cccnc1)=N2	0.3	29	68*	0.9	0.7
CCCCCCC1CCC(C(=O)Nn2c(C)nc3ccccc3c2=O)CC1 (stereo not drawn)	0.1	42	91*	1.3	0.6
CCOC(=O)C1CCCN(C(=O)C2CCN(S(=O)(=O)c3cnc[nH]3)CC2)C1 (stereo not drawn)	0.1	-2	87*	1	1
CCc1sc(N(C(=O)Cc2ccccc2)c2ccc(F)cc2)nc1-c1ccccc1	0.5	86*	51*	0.8	0.1
Cn1c2ccccc2c2c(C(=O)N3CCN(c4ccccn4)CC3)cn(C3CCCC3)c(=O)c21	0.1	69*	94*	1.5	0.3
